In the library only some 12% were active in any assay of this set; here they are far more common.
m-calpain inh: calpain II (pig) inhibition | 0.37% of 220,000 active | inhibition, % at 16 µM | purified calpain II, fluorogenic peptide substrate, 30 min;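 active means inhibition above about 50%, limit read from the data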
Cl transport mod: modulators of human KCC2 chloride dependent transport; KCC2 cells, thallium flux FluoZin-2 fluorescence; B-score of Tl+ flux slope (higher = more flux/activation; lower = inhibition) at 10 µM; 2.2% of 190,000 active; AID 1456;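 active means thallium flux slope and its plate-corrected score both differing from the plate sample mean at a set confidence after two filtering rounds, in either direction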;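 further: slope of fluorescence scaled to starting intensity during 10 to 20 s after thallium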
ROMK mod: modulators of human ROMK potassium channel | P48048 | Tet-inducible ROMK, thallium flux fluorescence; actives lie on both sides | B-score at 10 µM | 2% of 130,000 active | AID 1918;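 active means signal ratio slope over the read window, or its plate-corrected B-score, at least 3 SD from the plate mean, either direction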;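 further: B-score of the F/F0 ratio slope over 7 to 12 s after thallium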
WT yeast gro inh: growth inhibition of WT yeast, mitochondrial fusion screen; mitochondrial fusion phenotypic screen, WT strain; inhibition, % at 10 µM; 2.1% of 190,000 active; AID 1362; in the data active means inhibition above about 58%; tested in S. cerevisiae
L major viab: reduces viability of Leishmania major promastigotes; resazurin fluorescence viability; inhibition, % at 10 µM; 9% of 200,000 active; in the data active means inhibition above about 50%;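 further: promastigotes grown with compound for 44 hours at 28 °C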
* = called active by the depositor; i = inactive; / = not tested or not shown.

SMILES	m-calpain inh	Cl transport mod	ROMK mod	WT yeast gro inh	L major viab
N=c1c2c(-c3ccccc3)c(-c3ccccc3)n(Cc3ccco3)c2ncn1Cc1ccccc1	-15	-1.5	-4.8*	/	100*
COc1ccc2c(c1)CCC/C2=N\Nc1nc(C(=O)NN)cs1	-5	-0.017	-0.46	/	/
CCN(CC)S(=O)(=O)c1ccc(Cl)c(C(=O)Nc2ccc(Cl)cc2[N+](=O)[O-])c1	11	-2.5	/	-25	85*
Cc1nn(-c2cc(C)c3ccccc3n2)c2c1C1C(C2)C1(C)C (stereo not drawn)	15	1.1	0.38	63*	10
CCOC(=O)c1ccc(NC(=O)C(C)N2C(=O)c3ccccc3C2=O)cc1 (stereo not drawn)	1	/	-0.28	15	-6
CC(C)=CC1C(C(=O)Nc2ccc(Br)cn2)C1(C)C (stereo not drawn)	53*	0.2	0.03	27	5
Cc1ccc(CNC(=O)CCC2CCCN(Cc3cccc4cccnc34)C2)o1 (stereo not drawn)	-8	0.82	0.24	7	5
Cc1c(Cl)cccc1NC(=O)CN1CCC(C(O)(c2ccccc2)c2ccccc2)CC1	-18	-1.2	/	0	21
CC1CN(c2cc(-c3ccccc3)c3ccccc3n2)CC(C)O1 (stereo not drawn)	-153	0.054	0.014	76*	100*
O=C(CSc1nnnn1Cc1ccccc1)Nc1ccc2c(c1)OCO2	-31	-1.2	/	-4	-5
O=C(CCCO)CCCCCCCCC[C@H]1N[C@H](CO)[C@@H](O)[C@@H]1O	-1	0.98	0.019	-14	-6
O=C(NC1CCCCC1)NC12CC3CC(CC(C3)C1)C2	-1	1.1	/	-1	12
Cc1cc(C)c(-c2csc(NC(=O)c3cc([N+](=O)[O-])ccc3N3CCOCC3)n2)c(C)c1	15	-0.7	/	18	79*
OCCC1CN(Cc2nc3ccccc3s2)CCN1C1CCCC1 (stereo not drawn)	-15	-0.093	-0.52	4	67*
O=C(Nc1nnc(-c2ccc(F)cc2)s1)Nc1ccccc1F	-15	-0.56	0.7	/	/
COc1ccc(C(C(=O)NCc2ccccc2)N(Cc2ccco2)C(=O)c2cnccn2)cc1 (stereo not drawn)	-21	-0.34	/	-16	5
Cc1cc(-c2nn(-c3ccccc3)cc2/C=C2\SC(N)=NC2=O)ccc1OC(C)C	-77	-0.21	-0.25	-12	14
Cc1sc2ncnc(SCC(=O)NC(C)C(C)C)c2c1C (stereo not drawn)	9	1.7	1.4	6	11
O=C(CCNc1ccc(Cl)c(C(F)(F)F)c1)c1ccco1	-14	-0.87	-0.86	18	35
O=C(Nc1ncc(S(=O)(=O)c2ccc([N+](=O)[O-])cc2)s1)c1cccc2ccccc12	-42	0.85	0.015	7	100*
CC(C)CNC(=O)COc1cccc(C(=O)NCc2ccccc2)c1	5	-0.65	0.14	-9	52*
CC1=C(C(=O)OCCNC(=O)c2ccccc2O)C(c2ccccc2[N+](=O)[O-])C(C(=O)OCC2CCCO2)=C(C)N1 (stereo not drawn)	3	0.019	-2.3	3	93*
COCCn1nnnc1C(c1ccc(OC)c(OC)c1)N1CCN(c2nc3ccccc3s2)CC1 (stereo not drawn)	/	/	0.27	/	83*
CCOC(=O)C1(Cc2ccccc2C(F)(F)F)CCN(C2CCN(C(C)=O)CC2)CC1	-27	-1.3	0.96	3	77*
CCc1ccc(S(=O)(=O)/N=C2\C=CC(=O)c3ccccc32)cc1	-162	-0.029	/	33	93*
SMILES	m-calpain inh	Cl transport mod	ROMK mod	WT yeast gro inh	L major viab
COc1cc(N/C=C(\C(C)=O)c2ccccc2)cc(OC)c1	65*	/	/	12	-5
CCOc1cc(/C=N/NC(=O)c2cccnc2)ccc1OC(=O)c1ccco1	9	-0.057	/	-9	1
Cn1c(=O)cc(SCC(=O)N2CCN(c3ccccc3)CC2)c2ccccc21	5	/	/	-1	9
CCc1cccc(OCCn2nc(C(=O)O)c3ccccc3c2=O)c1	31	-0.93	-0.52	38	7
COc1ccccc1NC(=O)CNC(=O)c1ccccc1	-8	-0.16	/	-41	-4
CCNc1nc(NCC)nc(Oc2ccc(OCC)nn2)n1	-28	-0.74	/	5	-8
Cc1ccccc1OCC(=O)N/N=C1\SCC(=O)N1Cc1ccccc1	8	0.21	/	-4	25
O=C(Nc1ccc2[nH]c(=S)sc2c1)c1ccccc1	23	44*	-0.046	-8	-4
CS(=O)(=O)CCC(C(=O)OCc1ccc(Br)cc1)N1C(=O)c2ccccc2C1=O (stereo not drawn)	-4	-0.48	/	-23	-8
O=C(NCCCn1ccnc1)c1cc(-c2ccc(Br)cc2)on1	-6	-0.89	-0.99	25	96*
O=C1CC(N2CCC(O)(c3ccc(Br)cc3)CC2)C(=O)N1c1ccc(Cl)cc1 (stereo not drawn)	1	-0.3	-0.59	-16	-7
Cn1c(/C(C#N)=C(\O)CN2CCN(Cc3ccccc3)CC2)nc2ccccc21	13	-6.1*	-1.1	-3	-3
COc1ccc(S(=O)(=O)N2CCCCCC2)cc1NC(=O)Cc1cc(OC)c(OC)c(OC)c1	-1	0.022	-0.79	-13	100*
CN(CC(=O)O/N=C(\N)c1cccc([N+](=O)[O-])c1)S(=O)(=O)c1ccccc1	16	/	-1.4	58*	-1
COc1cc(C2C(C#N)=C(C)NC3=C2C(=O)c2ccccc23)cc(OC)c1OC (stereo not drawn)	-42	/	3.2*	1	15

Screens: PubChem BioAssay, several laboratories
